# Results from ChEMBL document CHEMBL2218924, “A broad activity screen in support of a chemogenomic map for kinase signalling research and drug discovery” (Biochem J, 2013).
# Key:
# [1] = molecular target: Insulin receptor (Homo sapiens) (UniProt P06213); settings: at 10 µM
# [2] = molecular target: Insulin receptor (Homo sapiens) (UniProt P06213); settings: at 1 µM
# [3] = molecular target: Insulin receptor (Homo sapiens) (UniProt P06213); settings: at 10 µM; remark: listed apart in the source
# [4] = molecular target: Interleukin-1 receptor-associated kinase 1 (Homo sapiens) (UniProt P51617); settings: at 1 µM
# Sequence of Interleukin-1 receptor-associated kinase 1 (Homo sapiens) (P51617 whole entry, looked up): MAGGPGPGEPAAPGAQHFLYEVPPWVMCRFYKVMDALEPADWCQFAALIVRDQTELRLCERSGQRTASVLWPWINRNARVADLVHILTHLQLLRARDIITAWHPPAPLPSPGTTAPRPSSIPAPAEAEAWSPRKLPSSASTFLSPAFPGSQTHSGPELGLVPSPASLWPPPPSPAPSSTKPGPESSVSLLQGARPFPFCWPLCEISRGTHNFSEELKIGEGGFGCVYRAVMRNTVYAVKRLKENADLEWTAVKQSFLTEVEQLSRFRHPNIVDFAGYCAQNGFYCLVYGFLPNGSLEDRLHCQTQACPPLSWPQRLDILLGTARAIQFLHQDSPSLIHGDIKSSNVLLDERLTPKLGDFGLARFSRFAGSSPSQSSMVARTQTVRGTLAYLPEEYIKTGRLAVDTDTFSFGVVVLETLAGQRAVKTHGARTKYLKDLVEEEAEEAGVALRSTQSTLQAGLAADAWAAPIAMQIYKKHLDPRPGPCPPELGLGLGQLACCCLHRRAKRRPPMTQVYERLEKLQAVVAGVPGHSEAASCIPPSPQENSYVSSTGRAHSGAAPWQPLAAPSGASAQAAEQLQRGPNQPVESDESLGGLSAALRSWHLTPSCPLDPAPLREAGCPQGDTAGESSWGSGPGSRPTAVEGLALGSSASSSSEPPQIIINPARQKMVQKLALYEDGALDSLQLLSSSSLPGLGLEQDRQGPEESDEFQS
# [5] = molecular target: Interleukin-1 receptor-associated kinase 1 (Homo sapiens) (UniProt P51617); settings: at 10 µM
# [6] = molecular target: T1, Interleukin-1 receptor-associated kinase 4 (Homo sapiens) (UniProt Q9NWZ3); settings: at 1 µM
# T1 sequence (whole entry): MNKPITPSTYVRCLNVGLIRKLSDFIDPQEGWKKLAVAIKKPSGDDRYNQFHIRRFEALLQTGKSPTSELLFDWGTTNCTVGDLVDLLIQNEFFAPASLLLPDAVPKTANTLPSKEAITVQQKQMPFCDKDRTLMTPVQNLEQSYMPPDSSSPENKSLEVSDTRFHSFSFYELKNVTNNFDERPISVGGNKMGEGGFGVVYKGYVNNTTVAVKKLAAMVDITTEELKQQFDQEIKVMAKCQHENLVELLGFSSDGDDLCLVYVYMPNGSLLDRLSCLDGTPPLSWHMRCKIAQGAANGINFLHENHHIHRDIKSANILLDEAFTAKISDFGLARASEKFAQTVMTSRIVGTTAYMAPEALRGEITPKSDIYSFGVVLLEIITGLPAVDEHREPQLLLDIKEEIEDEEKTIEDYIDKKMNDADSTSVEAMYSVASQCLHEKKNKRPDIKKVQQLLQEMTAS
# [7] = molecular target: T1, Interleukin-1 receptor-associated kinase 4 (Homo sapiens); settings: at 10 µM
# [8] = molecular target: Insulin receptor-related protein (Homo sapiens) (UniProt P14616); settings: at 1 µM
# Sequence of Insulin receptor-related protein (Homo sapiens) (P14616 27-742 limits assumed): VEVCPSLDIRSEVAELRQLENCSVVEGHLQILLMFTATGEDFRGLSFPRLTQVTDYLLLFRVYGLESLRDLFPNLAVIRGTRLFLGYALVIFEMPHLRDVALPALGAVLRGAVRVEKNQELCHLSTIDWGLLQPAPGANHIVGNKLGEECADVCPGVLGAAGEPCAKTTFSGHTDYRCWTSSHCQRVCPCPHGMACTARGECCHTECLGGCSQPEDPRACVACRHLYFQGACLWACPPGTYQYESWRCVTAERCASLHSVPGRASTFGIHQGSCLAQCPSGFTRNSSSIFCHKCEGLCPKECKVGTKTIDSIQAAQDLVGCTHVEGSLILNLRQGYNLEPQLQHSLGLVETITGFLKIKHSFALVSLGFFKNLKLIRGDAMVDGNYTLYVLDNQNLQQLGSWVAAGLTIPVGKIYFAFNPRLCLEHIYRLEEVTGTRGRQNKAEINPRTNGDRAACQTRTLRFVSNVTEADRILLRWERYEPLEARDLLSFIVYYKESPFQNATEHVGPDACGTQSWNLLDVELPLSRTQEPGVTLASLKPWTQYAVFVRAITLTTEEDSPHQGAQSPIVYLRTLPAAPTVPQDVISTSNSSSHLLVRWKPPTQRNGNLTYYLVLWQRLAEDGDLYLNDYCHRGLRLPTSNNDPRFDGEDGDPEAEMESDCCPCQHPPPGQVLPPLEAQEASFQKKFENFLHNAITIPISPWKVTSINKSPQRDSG
# Sequence of Insulin receptor-related protein (Homo sapiens) (P14616 747-1297 limits assumed): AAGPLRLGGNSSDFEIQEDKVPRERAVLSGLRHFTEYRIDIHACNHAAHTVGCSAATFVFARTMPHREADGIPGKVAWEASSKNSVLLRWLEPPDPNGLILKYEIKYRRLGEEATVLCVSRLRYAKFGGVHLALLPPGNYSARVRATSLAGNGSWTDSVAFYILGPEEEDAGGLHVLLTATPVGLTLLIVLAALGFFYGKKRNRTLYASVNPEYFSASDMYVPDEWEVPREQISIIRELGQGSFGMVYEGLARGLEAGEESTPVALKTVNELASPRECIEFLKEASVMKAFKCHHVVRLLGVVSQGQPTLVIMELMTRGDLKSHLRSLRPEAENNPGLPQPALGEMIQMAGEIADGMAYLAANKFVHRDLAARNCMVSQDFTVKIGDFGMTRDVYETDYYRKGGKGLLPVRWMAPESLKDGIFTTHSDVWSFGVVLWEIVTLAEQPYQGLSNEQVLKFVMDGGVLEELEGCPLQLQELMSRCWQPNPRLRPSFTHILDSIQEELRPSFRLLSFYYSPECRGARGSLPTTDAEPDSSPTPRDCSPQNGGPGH
# [9] = molecular target: Insulin receptor-related protein (Homo sapiens) (UniProt P14616); settings: at 10 µM
# [10] = molecular target: T2, Tyrosine-protein kinase ITK/TSK (Homo sapiens) (UniProt Q08881); settings: at 1 µM
# T2 sequence (whole entry): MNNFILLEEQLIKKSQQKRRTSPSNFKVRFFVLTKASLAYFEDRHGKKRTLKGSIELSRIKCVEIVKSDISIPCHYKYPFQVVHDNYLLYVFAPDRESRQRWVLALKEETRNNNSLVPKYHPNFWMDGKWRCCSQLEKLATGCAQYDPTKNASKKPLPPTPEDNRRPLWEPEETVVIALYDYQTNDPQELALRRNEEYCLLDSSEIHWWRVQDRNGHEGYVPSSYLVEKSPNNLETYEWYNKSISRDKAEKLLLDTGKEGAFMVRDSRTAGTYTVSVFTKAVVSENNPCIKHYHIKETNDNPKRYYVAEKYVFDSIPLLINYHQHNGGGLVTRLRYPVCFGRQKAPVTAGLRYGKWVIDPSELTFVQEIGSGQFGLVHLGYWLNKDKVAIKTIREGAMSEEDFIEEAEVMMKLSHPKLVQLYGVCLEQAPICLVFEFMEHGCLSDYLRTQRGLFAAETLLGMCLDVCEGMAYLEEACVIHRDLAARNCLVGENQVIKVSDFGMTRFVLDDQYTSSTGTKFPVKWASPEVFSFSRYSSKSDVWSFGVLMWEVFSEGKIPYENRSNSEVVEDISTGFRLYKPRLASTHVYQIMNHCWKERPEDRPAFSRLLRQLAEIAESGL
# Sequence of Insulin receptor (Homo sapiens) (P06213 28-758 limits assumed): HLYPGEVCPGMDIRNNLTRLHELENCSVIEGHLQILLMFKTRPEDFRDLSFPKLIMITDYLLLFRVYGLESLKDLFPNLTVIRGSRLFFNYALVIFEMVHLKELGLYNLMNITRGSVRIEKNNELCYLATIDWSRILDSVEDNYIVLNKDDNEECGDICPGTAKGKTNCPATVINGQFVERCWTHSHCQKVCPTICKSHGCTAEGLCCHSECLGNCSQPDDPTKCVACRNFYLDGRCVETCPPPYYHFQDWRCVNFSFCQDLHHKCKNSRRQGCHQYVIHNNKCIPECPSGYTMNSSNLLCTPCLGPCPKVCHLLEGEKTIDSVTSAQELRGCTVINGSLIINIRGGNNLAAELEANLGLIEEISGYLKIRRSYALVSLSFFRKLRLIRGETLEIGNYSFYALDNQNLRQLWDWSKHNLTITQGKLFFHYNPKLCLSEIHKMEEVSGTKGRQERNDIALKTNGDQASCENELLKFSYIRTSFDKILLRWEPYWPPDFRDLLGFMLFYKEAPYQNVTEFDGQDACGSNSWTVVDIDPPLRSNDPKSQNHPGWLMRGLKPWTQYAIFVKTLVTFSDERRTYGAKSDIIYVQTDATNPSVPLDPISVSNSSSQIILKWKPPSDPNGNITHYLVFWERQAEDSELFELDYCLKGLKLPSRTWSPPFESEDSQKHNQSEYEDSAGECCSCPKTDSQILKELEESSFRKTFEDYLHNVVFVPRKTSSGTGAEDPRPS
# Sequence of Insulin receptor (Homo sapiens) (P06213 763-1382 limits assumed): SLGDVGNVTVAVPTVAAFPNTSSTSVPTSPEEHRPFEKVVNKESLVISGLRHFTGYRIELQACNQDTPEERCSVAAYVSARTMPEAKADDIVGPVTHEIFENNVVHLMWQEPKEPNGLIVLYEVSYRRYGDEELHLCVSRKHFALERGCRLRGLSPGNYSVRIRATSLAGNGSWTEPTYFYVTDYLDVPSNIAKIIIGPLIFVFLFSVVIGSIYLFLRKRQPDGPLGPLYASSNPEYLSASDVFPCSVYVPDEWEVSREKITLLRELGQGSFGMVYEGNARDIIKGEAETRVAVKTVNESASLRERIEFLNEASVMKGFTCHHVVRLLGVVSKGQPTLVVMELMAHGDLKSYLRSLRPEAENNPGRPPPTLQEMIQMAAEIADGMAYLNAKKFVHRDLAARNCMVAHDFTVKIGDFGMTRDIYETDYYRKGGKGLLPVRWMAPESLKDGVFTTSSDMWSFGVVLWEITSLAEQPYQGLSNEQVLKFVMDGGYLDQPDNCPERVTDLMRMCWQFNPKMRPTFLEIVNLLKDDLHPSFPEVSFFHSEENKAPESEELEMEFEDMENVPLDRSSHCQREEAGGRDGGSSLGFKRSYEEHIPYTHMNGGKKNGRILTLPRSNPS
SMILES,residual activity [1] [%],residual activity [2] [%],residual activity [3] [%],residual activity [4] [%],residual activity [5] [%],residual activity [6] [%],residual activity [7] [%],residual activity [8] [%],residual activity [9] [%],residual activity [10] [%]
O=[N+]([O-])c1ccc(-c2nc(-c3ccc(F)cc3)c(-c3ccncc3)[nH]2)cc1,109,105,95,107,108,104,97,124,98,108
Cc1ccc(NC2=CC(=O)c3sc(C)nc3C2=O)cc1,90,102,96,105,110,85,86,118,108,105
O=C1Nc2cc(Br)ccc2/C1=C1/Nc2ccccc2/C1=N\O,82,98,83,93,90,35,34,78,85,22
O=C1NC(=O)/C(=C\c2ccc3nccnc3c2)S1,94,103,97,76,35,104,91,127,58,97
N#Cc1cnc2cnc(NCc3cccnc3)cc2c1Nc1ccc(F)c(Cl)c1,123,72,52,93,103,64,43,90,89,72
Nc1n[nH]c2nnc(-c3c(-c4ccccc4)nn4ccccc34)cc12,25,89,44,95,104,66,64,88,23,96
CN(C)CCCn1cc(C2=C(c3c[nH]c4ccccc34)C(=O)NC2=O)c2ccccc21,100,100,72,111,89,121,53,137,75,
CC(=O)O/N=C1\C(=C2\C(=O)Nc3cc(Br)ccc32)Nc2ccccc21,91,102,81,95,96,86,48,109,92,82
COc1cc2ncnc(Nc3ccc(O)c(Br)c3)c2cc1OC,76,95,91,40,10,44,17,102,75,89
Cc1ccc(S(=O)(=O)/C=C/C#N)cc1,91,99,95,102,109,97,92,119,106,103
Oc1c2ccccc2c2c3c(cccc13)N=N2,47,70,26,69,42,36,11,102,51,67
O=C(Nc1cccc(Nc2nccc(Nc3cccc(C(F)(F)F)c3)n2)c1)C1CC1,12,86,97,81,82,50,44,13,1,96
CCN(CC)CCCCN1c2ccccc2Oc2ccc(Cl)cc21,112,102,104,111,105,118,107,121,102,108
O=C(O)c1ccc2c3c1cccc3c(=O)n1c3ccccc3nc21,110,104,85,35,3,105,89,125,98,107
O=C(Nc1cccc(Nc2cc(Nc3cccc(C(F)(F)F)c3)ncn2)c1)C1CC1,94,97,106,95,96,97,80,117,63,105
Cc1nc(-c2ccccc2)c(-c2ccncc2)o1,106,109,93,110,107,104,88,118,123,113
